# Source: PubChem BioAssay
# PLAP act = activates human placental alkaline phosphatase | 96,000 tested, 1.2% active | activation fold at 20 µM | AID 696 | purified PLAP enzyme, luminescent substrate read-out; hits give high values; in the data active = activation fold above about 2
# sEH activator = soluble epoxide hydrolase (human) activation; 91,000 tested, 0.04% active; activation, % at 2 µM; P34913; purified human sEH enzymatic activity, activator screen; in the data active = activation above about 37%
# Target sequence (P34913 whole entry, looked up): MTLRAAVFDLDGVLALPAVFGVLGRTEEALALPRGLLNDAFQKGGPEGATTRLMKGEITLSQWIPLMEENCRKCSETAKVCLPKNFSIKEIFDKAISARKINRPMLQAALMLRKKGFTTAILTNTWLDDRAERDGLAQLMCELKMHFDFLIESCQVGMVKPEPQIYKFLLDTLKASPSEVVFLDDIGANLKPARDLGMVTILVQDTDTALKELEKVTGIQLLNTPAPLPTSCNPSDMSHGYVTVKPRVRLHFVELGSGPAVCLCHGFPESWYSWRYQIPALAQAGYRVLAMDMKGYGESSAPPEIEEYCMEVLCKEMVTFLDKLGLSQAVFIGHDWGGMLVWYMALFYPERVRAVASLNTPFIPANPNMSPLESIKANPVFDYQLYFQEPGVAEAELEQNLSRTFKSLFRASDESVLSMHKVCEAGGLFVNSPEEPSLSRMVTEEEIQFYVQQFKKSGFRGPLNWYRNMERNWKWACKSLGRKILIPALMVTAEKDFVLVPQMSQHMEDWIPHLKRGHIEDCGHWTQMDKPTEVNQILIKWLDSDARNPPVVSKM
# sEH inhibitor = inhibitors of human soluble epoxide hydrolase; P34913; recombinant human sEH enzymatic activity assay; inhibition, % at 2 µM; 91,000 tested, 0.34% active; in the data active = inhibition above about 80%
# EphB4 ephrin blk = EphB4-ephrin-B2 interaction antagonism; P54760; EphB4 LBD / TNYL-RAW-Alexa532 peptide, fluorescence polarization; inhibition, % at 7 µM; 97,000 tested, 0.15% active; AID 720;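 active = inhibition above the screen-wide mean inhibition plus 3 SD, cut at about 15% in these data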
# PTPN22 inh 2 = inhibitors of human LYP (PTPN22) phosphatase; Q9Y2R2; recombinant LYP catalytic domain, DiFMUP fluorescence; inhibition, % at 2 µM; 96,000 tested, 0.21% active;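 active = inhibition at 2 µM at or above a set limit, the screen mean plus 3 SD, cut at about 24% in these data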
# PTPN22 act = increases human PTPN22 phosphatase activity; 96,000 tested, 0.11% active; recombinant LYP, DiFMUP fluorescence; 0 = plate median, 100 = signal doubled; activation, % at 2 µM; Q9Y2R2;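 active = activation at 2 µM above a set limit, the mean plus 5 SD, cut at about 37% in these data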
# LYP act confirm = confirmation of human LYP phosphatase activators; activation, % at 2 µM; Recombinant LYP, DIFMUP fluorescence, activation; zero set by plate's median compound well; 100 tested, under 10 active; shares compounds with PTPN22 act; AID 1031; call rule not given here
# Numbers stand for hits; i = inactive; nt = no result given. Compounds with a hit are over-represented: about 1.6% of the library has one in this group of screens.
SMILES,PLAP act,sEH activator,sEH inhibitor,EphB4 ephrin blk,PTPN22 inh 2,PTPN22 act,LYP act confirm
Cc1ccc(S(=O)(=O)N2CCOCC2)cc1C(=O)N1c2ccccc2Sc2ccccc21,i,i,i,i,i,i,nt
OCCCCCN=c1cc(-c2ccccc2)oc2ccc(Cl)cc12,i,i,i,i,i,40,i
COC(=O)c1ccc2c(c1O)C(=O)c1ccccc1C2=O,i,i,i,i,i,46,i
O=C(COC(=O)c1ccccc1)Nc1ccccc1N1CCOCC1,nt,i,i,i,i,i,nt
CN(C)c1ccc(C2N3CC4(C)CN2CC(C)(C3)C4O)cc1 (stereo unspecified),i,nt,nt,i,nt,nt,nt
CCOC(=O)c1sc(NC(C)=O)cc1C,i,nt,nt,nt,nt,nt,nt
COC(=O)[C@H](Cc1ccccc1)NC(=O)NCc1ccc(S(N)(=O)=O)cc1,i,nt,nt,i,i,44,i
CCOC(=O)c1c(C)[nH]c(C)c1C(=O)Cn1nnc(-c2ccccc2C)n1,nt,i,i,i,i,i,nt
CC(C)(C)NCCCCOc1ccc(F)cc1,i,i,i,i,i,40,i
CCCCC(=O)NCCNC(=O)c1cc(OCC(F)(F)F)ccc1OCC(F)(F)F,i,i,i,i,i,38,i
CCCCC(=O)Nc1c(C)cc(C)cc1Cl,i,i,i,i,i,i,nt
COc1ccccc1N1CCN(C(=O)CCn2c(=O)[nH]c3ccsc3c2=O)CC1,i,i,i,i,i,i,nt
O=C(NCCCN1CCCC1=O)c1ccc(Cl)c(NS(=O)(=O)c2ccc(F)cc2)c1,i,i,i,i,i,i,nt
O=C(CCNS(=O)(=O)c1cccs1)Nc1ccccc1F,nt,i,i,i,i,42,i
CCOC(=O)C(C)n1cnc2c(nnn2Cc2ccc(C)cc2)c1=O (stereo unspecified),i,i,i,i,i,i,nt
O=C(Nc1ccccc1-c1nnn(CC(=O)N2CCc3ccccc3C2)n1)C1CCC1,i,i,i,i,i,i,nt
CCC(=O)NC(C)C(c1cccs1)N1CCN(c2ccccc2)CC1 (stereo unspecified),nt,i,i,i,i,43,i
O=S(=O)(NCCc1csc(-c2cccnc2)n1)c1ccc(Cl)s1,i,i,i,i,i,i,nt
O=C(NC(=S)NCc1ccccc1)C1CCCCC1,i,i,i,i,i,39,i
O=C(c1ccccn1)N(Cc1cc2ccccc2[nH]c1=O)C1CCCCC1,i,i,i,i,i,41,i
CS(=O)(=O)c1cnc(-c2ccccc2)nc1Oc1ccc(F)cc1,i,i,i,i,i,42,i
CCN(CC)c1ccc(N2C(=O)/C(=C/c3cccs3)SC2=S)cc1,i,i,i,i,i,i,nt
CCOC(=O)c1oc2cccc(O)c2c1C,i,i,i,i,i,i,nt
COc1ccc(CNC(=O)C2COc3ccccc3O2)c(OC)c1 (stereo unspecified),i,i,i,i,i,i,nt
COc1cc2nc(SCC(N)=O)n(CCC3=CCCCC3)c(=O)c2cc1OC,i,i,i,i,i,41,i
SMILES,PLAP act,sEH activator,sEH inhibitor,EphB4 ephrin blk,PTPN22 inh 2,PTPN22 act,LYP act confirm
O=C(NNC1=C(C(=O)C(F)(F)F)CCC1)c1ccc(Cl)cc1,i,i,i,i,i,45,i
Cc1ccc(S(=O)(=O)N2CCN(C(=O)CN3CCOCC3)C2c2ccccc2)cc1 (stereo unspecified),i,i,i,i,i,i,nt
CN(C)c1ccc(/C=C/C=C2/SC(=S)N(c3ccccc3)C2=O)cc1,i,i,i,i,i,40,i
COc1ccc(NC(=O)CSc2nc(C)c3c(c2C#N)CCCC3)cc1,i,i,i,i,i,47,i
CC1Cc2ccccc2N1C(=O)CSc1nnc(Cc2ccccc2)n1CCc1ccccc1 (stereo unspecified),nt,i,i,i,i,i,nt
CCc1ccccc1NC(=O)CC(O)(C(=O)OC)C(F)(F)F (stereo unspecified),i,i,i,i,i,37,i
COc1ccc2[nH]c3nc(SCC(=O)NNC(=O)c4ccc(OC)c(OC)c4)nnc3c2c1,i,i,i,i,i,i,nt
O=C(O)CCn1[nH]c(=O)c2ccccc2c1=O,i,i,i,i,i,37,i
Cc1ccc(S(=O)(=O)N=S(CC2CC2(Cl)Cl)CC2CC2(Cl)Cl)cc1 (stereo unspecified),i,i,i,i,i,i,nt
CCSc1c(C(=O)NC)ccc2c1C(=O)c1ccccc1C2=O,i,i,i,i,i,i,nt
S=c1[nH]ncn1-c1ccccn1,i,i,i,i,i,46,i
O=C(CCn1c(=O)[nH]c2ccsc2c1=O)N1CCN(Cc2ccc3c(c2)OCO3)CC1,i,i,i,i,i,45,i
CCCC(=O)NC(c1ccco1)c1c(O)ccc2ccccc12 (stereo unspecified),i,i,i,i,i,i,nt
COC(=O)c1sccc1NC(=O)c1ccc(C)s1,nt,i,i,i,i,43,i
Cc1cccc(NC(=O)c2ccc(C3SCC(=O)N3CCc3ccccc3)cc2)c1C (stereo unspecified),i,i,i,i,i,i,nt
Cc1noc(C)c1C(=O)Nc1ccc(F)c(F)c1,i,i,i,i,i,i,nt
c1ccc(-c2nnc(SCCC3OCCCO3)o2)cc1,i,i,i,i,i,47,i
CCOC(=O)C1=C(CSc2nc(-c3ccccc3)ccc2C#N)OC(N)=C(C#N)C1c1ccccc1 (stereo unspecified),i,i,i,i,i,39,i
O=C(CCNS(=O)(=O)c1cccs1)Nc1nccs1,i,nt,nt,i,i,i,nt
